This is an account of results in PubChem BioAssay AID1566 (Sanford-Burnham Center for Chemical Genomics, 2009).

Each structure is given as a SMILES string. Where “and” joins values, the source holds several entries; their conditions need not be identical. Equal values may be shown once. In all, about 290,000 compounds went through this assay and about 1,800 (0.62%) were called active. Shown is part of a subset that was picked to be rich in actives. Values without a mark were called inactive. Rule as the data show it: active = inhibition above about 50%; inactive = the rest.

A short description of this experiment: inhibition of NOD2-driven NF-kB reporter – cell-based, luminescence, uHTS, HEK293 (AID 1566). The settings on record: HEK293 NOD2/NF-kB luciferase reporter, at 4 µM, hits give high values.
For the molecule `COc1cc(-c2nc(-c3ccccn3)no2)cc(OC)c1OC`, the inhibition was -18.2%.
The same measure for `CCOC(=O)C1CCN(C(=O)CS(=O)(=O)Cc2nc(-c3ccccc3Cl)oc2C)CC1`: 17.3%; for `CNC(=S)NC1CC2CCC(C1)N2Cc1ccccc1` (configuration not stated): 0.2%.
Turning to `N#Cc1c(NCCN)nc(-c2ccccc2)c2c1CCCC2`, the inhibition is 10.4%.
With `O=C(Oc1c(Cl)cc(Cl)c2cccnc12)c1cccc([N+](=O)[O-])c1`, the inhibition is 96.1% (active).
As to `COc1cc2c(cc1OC)C(COc1ccc([N+](=O)[O-])cc1)N(C(C)=O)CC2` (configuration not stated), the inhibition is 60.6% (active).
Next, `O=C1CCCN2N=C(SCC(=O)Nc3cccc(F)c3)SC2=N1`: -16.8%; `COc1cc(/C=C2\C(=N)N3N=C(S(C)(=O)=O)SC3=NC2=O)cc(OC)c1OCCOc1cccc(C)c1`: 25.9%.
Next, `CC(C)Cc1cc(C(=O)N2CCCC(C(=O)c3cc(F)ccc3F)C2)n(C)n1` (configuration not stated): 23.7%; `CC(C)Nc1ncnc2ccc(Br)cc12`: 43%; `Cc1ccc(C)c(NC(=O)CCN2C(=O)c3ccccc3C2=O)c1`: -5.3%.
The same measure for `Cc1cc(CN(C)C(=O)c2cc(COc3ccc4ncccc4c3)on2)on1`: 28.5%; for `O=C(NCc1ccccc1)N1CCOCC1`: -1.5%; for `CCn1cc([N+](=O)[O-])c(C(=O)Nc2nc(-c3ccc(C)cc3)c(C)s2)n1`: 3%.
As for `COc1ccc(CCNc2oc(Cc3ccccc3)nc2C#N)cc1OC`, the inhibition was 36.6%.
The same measure for `c1ccc(CNc2ncnc3sccc23)cc1`: 44.5%.
In the case of `Cc1ccc(-n2c(-c3ccccc3)c[n+]3c2CCc2ccccc2-3)c(C)c1`, the inhibition was 56.2% (active).
Next, `COc1ccccc1N1CCN(C(=O)C2CCN(S(=O)(=O)c3ccc4c(c3)CC(C)N4C(=O)C3CC3)CC2)CC1` (configuration not stated): 27%; `COc1ccccc1CNC(=O)N1CCN(c2ccccc2C)CC1`: 71% (active); `Cc1ccc(/C=C(/NC(=O)c2ccccc2)C(=O)NC(Cc2c[nH]c3ccccc23)C(=O)O)cc1` (configuration not stated): 9.4%.
Next, `COc1ccc(OC)c(S(=O)(=O)Nc2ccc(OCC(=O)O)cc2)c1`: 3.3%; `COc1cc(OC)c(OC)cc1/C=C1\CCC(C2CCCC2)C1=O` (configuration not stated): 27%; `COCc1cc(C)nc(SCC(=O)Nc2ccc(N3CCOCC3)cc2)c1C#N`: 5%.
The same measure for `CC(C)(C)c1ccc(OC(=O)Nc2ccc(O)c(C(=O)O)c2)cc1`: 51.6% (active); for `COc1cc(NCc2ccccc2O)c2ncccc2c1`: -106%; for `CCCNC(=O)Cn1cnc2sc(C(=O)N3CCN(CCC)CC3)c(C)c2c1=O`: 24.6%.
As to `COc1ccc(-c2nsc3c(N4CCCCC4C)ncnc23)cc1` (configuration not stated), the inhibition was 86% (active).
For the molecule `COC(=O)c1ccc(NC(=O)c2ccccc2NS(C)(=O)=O)cc1`, the inhibition is 6.5%.
The same measure for `COc1ccc(NC(=O)N2CCCC(c3nc(-c4ccc(C(C)C)cc4)no3)C2)cc1` (configuration not stated): 42.1%; for `CCCCCC(C)NC(=O)c1ccoc1C` (configuration not stated): 12.6%.
Next, `COc1ccccc1CC(=O)Nc1ccc(NC(=O)c2cccs2)cc1`: -13%.
For the molecule `COc1ccccc1-n1c(SCC(=O)N2CCOCC2)nc2ccccc2c1=O`, the inhibition was 2.8%.
Next, `COc1ccc(C(=O)NC(=S)Nc2ccc(N3CCOCC3)cc2)cc1Cl`: 13.8%; `CC(Oc1cc(C(F)(F)F)cc(C(F)(F)F)c1)C(=O)NC(N)=O` (configuration not stated): 11.1%.
The same measure for `O=C(N/N=C/c1cc([N+](=O)[O-])ccc1O)c1ccc(COc2ccc3c(c2)CCC3)o1`: 50.4% (active); for `Nc1ccc(S(=O)(=O)O)cn1`: 7.7% and 2.4%; for `CN1CCN(C(=O)/C=C/c2c(F)cccc2Cl)CC1`: 9.9%.
For `Nc1ccc(-c2nc3c(Cl)cc(N)cc3[nH]2)cc1`, the inhibition was 55.1% (active).
Next, `Cc1csc(Nc2ccccc2C(F)(F)F)n1`: -3.5%.
The same measure for `Cc1cc(C(=O)NNC(=S)NCC(C)C)no1`: -0.2%.
For `CCOc1ccccc1/C=C/C(=O)NCC(=O)N1CCC(N(C)C2CCCCC2C)CC1` (configuration not stated), the inhibition is 9.7%.
With `Cc1csc2c(N3CCN(C(=O)Nc4ccccc4)CC3)ncnc12`, the inhibition is 34.1%.
In the case of `CC(=O)c1cn(CC(=O)Nc2ccccc2F)c2ccccc12`, the inhibition was 30.8%.
Consider `O=C(CSc1nn(-c2ccc(F)cc2)c(=S)s1)N1CCN(C(=O)c2ccco2)CC1`, for which the inhibition is 4.8%.
The same measure for `CC(C)[C@H](NC(=O)OC(C)(C)C)C(=O)N/N=C/c1cccc2nccnc12`: 10.5%; for `CCN(CC)S(=O)(=O)c1cccc(C(=O)Nc2nnc(C)s2)c1`: 10.5%.
Next, `COCCNC(=O)C1CC(c2ccc([N+](=O)[O-])cc2)=NO1` (configuration not stated): 21%.
Next, `CCCN1C(=O)/C(=C/c2c(N3CCNC(=O)C3CC(=O)OCC)nc3c(C)cccn3c2=O)SC1=S` (configuration not stated): 44.3%; `CCN(CC)c1ccc2nc3ccccc3[n+](CC)c2c1`: 74.8% (active); `O=C(Nc1cc(Cl)ccc1O)c1cc2n(n1)C(C(F)(F)F)CC(c1ccc3c(c1)OCO3)N2` (configuration not stated): 53.1% (active).
`COc1ccc(C(=O)NCc2ccc(-c3nc4ccccc4s3)cc2)cc1OC`: the inhibition is -45.5%.
Next, `COc1cc(/C=C2\CCOC2=O)cc(OC)c1OC`: -11.1%.
The same measure for `CC(C)(C)c1ccc(C(=O)Nc2ccc(CC(=O)O)cc2)o1`: 71.6% (active); for `Cc1cc(-c2ccccc2)nc(Cl)c1C#N`: 17.2%; for `C(=N\N(c1ccccc1)c1ccccc1)/c1ccc(N2CCOCC2)s1`: 11.6%.
Take `COc1ccc(Nc2cc(Sc3ccc(OC)cc3)ncn2)cc1`: the inhibition is 55.2% (active).
Next, `Cc1ccc(C23CC4CC(CC(NC(=O)NC(C)(C)CO)(C4)C2)C3)cc1`: -8.2%; `Cc1ccc2nc(NC(=O)CSCc3ccccc3)sc2c1`: -2.4%.
The same measure for `CCN1C(=O)/C(=C\c2ccc(-c3cccc(C(=O)OC)c3)o2)SC1=Nc1ccc(C(=O)O)cc1`: 4.2%; for `Cc1ccsc1/C=N/NC(=O)C1CC(=O)N(c2ccc(F)cc2)C1` (configuration not stated): 16.6%; for `CS(=O)(=O)N(CC(=O)Nc1cccc(Cl)c1)c1ccccc1Cl`: -11.8%.
Take `O=C(c1cc(Cl)nc2ccccc12)N(Cc1nnc(-c2ccccc2Cl)o1)C1CC1`: the inhibition was 14.2%.
Next, `Cc1ccc(-c2cc(C(F)F)nc(N3CCOCC3)n2)cc1`: 15.5%; `CN1C=CC(=C2C(=O)c3ccccc3C2=O)C=C1`: -99%; `COc1ccc(S(=O)(=O)N2CCCCCC2)cc1C(=O)OCc1c(C)noc1C`: 0.3%.
`O=C(N/N=C/c1ccco1)c1cccc(NC(=O)c2cccc(Cl)c2)c1`: the inhibition is 12.2%.
Next, `COc1sc(SC)cc1/C=N/NC(=O)c1ccncc1`: 12.3%.

In general, inhibition refers to the drop in the measured response relative to a control, in per cent.
